Assay outcomes (PubChem BioAssay)
pPAFAH FP inh = pPAFAH (human) enzyme inhibition; Q13093; recombinant pPAFAH, FP-rhodamine probe fluorescence polarization; inhibition, % at 3.39 µM; 330,000 tested, 1.5% active;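 active = inhibition above the mean inhibition across the screen plus 3 SD, cut at about 25% in these data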;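 note: inhibitors block binding of the rhodamine activity-based probe so polarization drops; 0% = enzyme with DMSO and 100% = wells lacking pPAFAH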
PAFAH1B3 inh = PAFAH1B3 (human) inhibition; Q15102; recombinant PAFAH1B3, FP-rhodamine probe, fluorescence polarization; inhibition, % at 3.39 µM; 340,000 tested, 0.28% active; AID 492972;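 active = inhibition above the screen-wide average of all tested compounds plus 3 SD, cut at about 25% in these data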;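 note: 0% = enzyme with DMSO only and 100% = wells lacking PAFAH1B3 protein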
Target sequence (Q15102 whole entry, looked up): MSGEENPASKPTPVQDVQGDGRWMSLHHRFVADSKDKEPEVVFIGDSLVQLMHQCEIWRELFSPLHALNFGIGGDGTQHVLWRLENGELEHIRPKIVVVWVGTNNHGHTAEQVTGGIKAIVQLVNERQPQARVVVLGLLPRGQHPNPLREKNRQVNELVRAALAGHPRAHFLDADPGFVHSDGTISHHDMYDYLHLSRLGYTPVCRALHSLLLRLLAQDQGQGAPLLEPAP
PAFAH1B2 FP inh = blocks human PAF acetylhydrolase 1b catalytic subunit 2; P68402; recombinant PAFAH1B2, FP-rhodamine activity probe, fluorescence polarization; inhibition, % at 3.39 µM; 340,000 tested, 1.2% active; AID 492953;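 active = inhibition above the mean of all tested compounds plus 3 SD, cut at about 24% in these data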;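 note: 0% = enzyme with DMSO and 100% = wells lacking PAFAH1B2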
EBNA-1 inh = blocks EBNA-1 binding to DNA | AID 1950 | inhibition, % at 14.8 µM | EBNA-1 DNA binding, fluorescence polarization | 300,000 tested, 0.34% active; in the data active = inhibition above about 28%
ZTA DNA inh = blocks Epstein-Barr virus ZTA, an EBNA-1 counter-screen; P03206; 320,000 tested, 0.15% active; inhibition, % at 11 µM; ZTA-DNA binding, fluorescence polarization; in the data active = inhibition above about 33%
Target sequence (P03206 whole entry, looked up): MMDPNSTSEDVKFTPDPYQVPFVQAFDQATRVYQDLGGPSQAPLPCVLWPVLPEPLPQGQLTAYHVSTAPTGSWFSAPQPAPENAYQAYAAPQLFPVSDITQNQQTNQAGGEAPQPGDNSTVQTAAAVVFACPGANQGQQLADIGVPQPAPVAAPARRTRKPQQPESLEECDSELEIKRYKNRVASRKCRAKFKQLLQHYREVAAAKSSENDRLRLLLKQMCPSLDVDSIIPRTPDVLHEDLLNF
PAFAH2 inh = PAFAH2 (human) inhibition; Q99487; recombinant PAFAH2, FP-rhodamine activity probe, fluorescence polarization; inhibition, % at 3.39 µM; 340,000 tested, 0.99% active; AID 492956;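 active = inhibition above the mean over all tested compounds plus 3 SD, cut at about 30% in these data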;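 note: inhibitors block probe labeling of enzyme so polarization drops; 0% = enzyme with DMSO and 100% = wells lacking PAFAH2 protein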
* marks the source's active call; other numbers are inactive results. Sampled rows, rich in hits. Any-hit rate of the full collection: about 2.9%.

Screening CN(Cc1cnn(C)c1)S(=O)(=O)c1cccc([N+](=O)[O-])c1 returned pPAFAH FP inh -4, PAFAH1B3 inh 3, PAFAH1B2 FP inh 5, EBNA-1 inh -2, ZTA DNA inh 6 and PAFAH2 inh 1.
For O=S(=O)(O)c1cc(Cl)cc(N=Nc2ccc(O)cc2O)c1O the results were PAFAH1B3 inh 26*, PAFAH1B2 FP inh 42* and PAFAH2 inh 35*.
Screening O=C(NC(Nc1nc2ccc([N+](=O)[O-])cc2s1)(C(F)(F)F)C(F)(F)F)c1ccccc1Cl returned pPAFAH FP inh 33*, PAFAH1B3 inh -3, PAFAH1B2 FP inh -5, EBNA-1 inh 9, ZTA DNA inh -18 and PAFAH2 inh 2.
For NC(=O)/C(=C/c1cccnc1)NC(=O)c1ccccc1 the results were pPAFAH FP inh -6, PAFAH1B3 inh -3, PAFAH1B2 FP inh 0, EBNA-1 inh 2, ZTA DNA inh -5 and PAFAH2 inh 5.
For N#Cc1c(NC(=O)CN2CCOCC2)oc(-c2ccccc2)c1-c1ccccc1 the results were pPAFAH FP inh 1, PAFAH1B3 inh 1, PAFAH1B2 FP inh 13, EBNA-1 inh 6, ZTA DNA inh 6 and PAFAH2 inh -3.
`CCN1C(=O)N(S(=O)(=O)c2ccc(C)cc2)[C@@H](c2ccccc2)C(C(=O)OC)=C1C` gave pPAFAH FP inh 4, PAFAH1B3 inh 3, PAFAH1B2 FP inh 7, EBNA-1 inh 4, ZTA DNA inh -18 and PAFAH2 inh -3.
`CCOc1cc(Br)ccc1S(=O)(=O)NCc1ccccc1` gave pPAFAH FP inh 1, PAFAH1B3 inh -2, PAFAH1B2 FP inh 4, EBNA-1 inh -13, ZTA DNA inh -20 and PAFAH2 inh 2.
`Cc1c2cc(O)c(=O)cc-2oc2cc(O)c(O)cc12` gave pPAFAH FP inh 78*, PAFAH1B3 inh 89*, PAFAH1B2 FP inh 85*, EBNA-1 inh 3, ZTA DNA inh 11 and PAFAH2 inh 96*.
Screening COc1cc(C(=O)NCC2CCCCC2)cc(OC)c1OC returned pPAFAH FP inh 2, PAFAH1B3 inh 3, PAFAH1B2 FP inh 2, EBNA-1 inh 3, ZTA DNA inh 1 and PAFAH2 inh -2.
CCc1ccc(C(=O)/C=C2\Sc3ccccc3NC2=O)cc1 was read as pPAFAH FP inh 17, PAFAH1B3 inh 5, PAFAH1B2 FP inh 4, EBNA-1 inh 2, ZTA DNA inh -6 and PAFAH2 inh 36*.
For Cc1nn(C)c(C(=O)NNC(=O)NC2CCCCC2)c1Cl the results were PAFAH1B3 inh -5, PAFAH1B2 FP inh -1 and PAFAH2 inh -3.
Cc1cccc(C2=NN(c3ccc(Br)cc3)[C@@H](C(=O)N3CCOC3=O)[C@@H]2c2ccccc2)c1 was read as pPAFAH FP inh 29*, PAFAH1B3 inh 11, PAFAH1B2 FP inh 2 and PAFAH2 inh 7.
For COc1ccc(C(CNC(=O)CN2C(=O)NC3(CCCC3)C2=O)N(C)C)cc1 (configuration not stated) the results were pPAFAH FP inh 2, PAFAH1B3 inh 11, PAFAH1B2 FP inh -4, EBNA-1 inh 1, ZTA DNA inh -18 and PAFAH2 inh 5.
Screening CC(C)n1cnc2c(NCc3ccccc3)cc(Cc3ccc(F)cc3)cc21 returned pPAFAH FP inh 28*, PAFAH1B3 inh 7, PAFAH1B2 FP inh 5, ZTA DNA inh 8 and PAFAH2 inh 17.
Screening CC(=O)N1N=C(c2ccc3ccccc3c2)OC1(C)C returned pPAFAH FP inh 4, PAFAH1B3 inh -1, PAFAH1B2 FP inh 0, EBNA-1 inh 11, ZTA DNA inh 15 and PAFAH2 inh 3.
CCC(OC(=O)c1nsc(Cl)c1Cl)C(=O)NCCc1ccccc1 (configuration not stated) was read as pPAFAH FP inh 25*, PAFAH1B3 inh 4, PAFAH1B2 FP inh 6, EBNA-1 inh 7, ZTA DNA inh -1 and PAFAH2 inh -4.
Screening Cn1cnc(S(=O)(=O)Nc2ccc(OC(F)(F)F)cc2)c1 returned pPAFAH FP inh 13, PAFAH1B3 inh 3, PAFAH1B2 FP inh 17, EBNA-1 inh -9, ZTA DNA inh 2 and PAFAH2 inh 5.
`OC(CCCC(O)c1ccccc1)c1ccccc1` (configuration not stated) gave PAFAH1B3 inh 4, PAFAH1B2 FP inh -2 and PAFAH2 inh -11.
CN(C(=O)COC(=O)c1cc([N+](=O)[O-])ccc1N1CCCC1)C1CCS(=O)(=O)C1 (configuration not stated) was read as pPAFAH FP inh -7, PAFAH1B3 inh 8, PAFAH1B2 FP inh 2, EBNA-1 inh -9, ZTA DNA inh -12 and PAFAH2 inh -2.
Cc1cc(C)c(C(=O)C2OC(=O)C(C)(C)C(=O)C2(C)C)c(C)c1 (configuration not stated) was read as pPAFAH FP inh 2, PAFAH1B3 inh 11, PAFAH1B2 FP inh 5, EBNA-1 inh 4, ZTA DNA inh 2 and PAFAH2 inh 3.
COc1cccc(C(=O)Nc2cc(C)on2)c1OC was read as pPAFAH FP inh 2, PAFAH1B3 inh 4, PAFAH1B2 FP inh 0, EBNA-1 inh -14, ZTA DNA inh -2 and PAFAH2 inh 6.
c1ccc2cc(-c3cc4ccccn4c3)ccc2c1 was read as pPAFAH FP inh 28*, PAFAH1B3 inh 9, PAFAH1B2 FP inh 5, EBNA-1 inh 9, ZTA DNA inh 17 and PAFAH2 inh 15.
N#Cc1c(NC(=O)Cn2cnc3ccccc3c2=O)oc(-c2ccccc2)c1-c1ccccc1 was read as pPAFAH FP inh 16, PAFAH1B3 inh 6, PAFAH1B2 FP inh 29*, EBNA-1 inh 6, ZTA DNA inh 5 and PAFAH2 inh 2.
`O=C(CCC(=O)N1CCN(S(=O)(=O)c2ccc(Cl)cc2)CC1)NC1CCCc2ccccc21` (configuration not stated) gave pPAFAH FP inh 3, PAFAH1B3 inh -2, PAFAH1B2 FP inh 26*, EBNA-1 inh -1, ZTA DNA inh 1 and PAFAH2 inh 3.
Cc1ccc(NS(=O)(=O)c2ccc(C(=O)NC3CCN(Cc4ccccc4)CC3)cc2)cc1 was read as pPAFAH FP inh 26*, PAFAH1B3 inh 7, PAFAH1B2 FP inh 4 and PAFAH2 inh -4.
Screening O=C(NC(=S)NNC(=O)c1ccccc1O)c1cccnc1 returned pPAFAH FP inh 16, PAFAH1B3 inh 26*, PAFAH1B2 FP inh 19, EBNA-1 inh -4, ZTA DNA inh 1 and PAFAH2 inh 60*.
For CC(C)=CCc1cc(-c2oc3cc(O)cc(O)c3c(=O)c2O)ccc1O the results were pPAFAH FP inh 34*, PAFAH1B3 inh 26*, PAFAH1B2 FP inh 13, EBNA-1 inh 9, ZTA DNA inh -13 and PAFAH2 inh -8.
